Among all 310,000 compounds or so, about 14,000 (4.5%) showed an effect of 50% or more. The effect is printed as a negative number. This excerpt belongs to a sample that is enriched for strong results.
target: human ether-à-go-go-related gene (hERG) potassium channel (human, UniProt Q12809); assay: primary screen, population patch clamp on CHO cells stably expressing hERG; higher = less effect of the substance
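Also: peak tail current of the secondary pulse compared with the same well before compound.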

human ether-à-go-go-related gene (hERG) potassium channel, sequence (Q12809 whole entry, looked up): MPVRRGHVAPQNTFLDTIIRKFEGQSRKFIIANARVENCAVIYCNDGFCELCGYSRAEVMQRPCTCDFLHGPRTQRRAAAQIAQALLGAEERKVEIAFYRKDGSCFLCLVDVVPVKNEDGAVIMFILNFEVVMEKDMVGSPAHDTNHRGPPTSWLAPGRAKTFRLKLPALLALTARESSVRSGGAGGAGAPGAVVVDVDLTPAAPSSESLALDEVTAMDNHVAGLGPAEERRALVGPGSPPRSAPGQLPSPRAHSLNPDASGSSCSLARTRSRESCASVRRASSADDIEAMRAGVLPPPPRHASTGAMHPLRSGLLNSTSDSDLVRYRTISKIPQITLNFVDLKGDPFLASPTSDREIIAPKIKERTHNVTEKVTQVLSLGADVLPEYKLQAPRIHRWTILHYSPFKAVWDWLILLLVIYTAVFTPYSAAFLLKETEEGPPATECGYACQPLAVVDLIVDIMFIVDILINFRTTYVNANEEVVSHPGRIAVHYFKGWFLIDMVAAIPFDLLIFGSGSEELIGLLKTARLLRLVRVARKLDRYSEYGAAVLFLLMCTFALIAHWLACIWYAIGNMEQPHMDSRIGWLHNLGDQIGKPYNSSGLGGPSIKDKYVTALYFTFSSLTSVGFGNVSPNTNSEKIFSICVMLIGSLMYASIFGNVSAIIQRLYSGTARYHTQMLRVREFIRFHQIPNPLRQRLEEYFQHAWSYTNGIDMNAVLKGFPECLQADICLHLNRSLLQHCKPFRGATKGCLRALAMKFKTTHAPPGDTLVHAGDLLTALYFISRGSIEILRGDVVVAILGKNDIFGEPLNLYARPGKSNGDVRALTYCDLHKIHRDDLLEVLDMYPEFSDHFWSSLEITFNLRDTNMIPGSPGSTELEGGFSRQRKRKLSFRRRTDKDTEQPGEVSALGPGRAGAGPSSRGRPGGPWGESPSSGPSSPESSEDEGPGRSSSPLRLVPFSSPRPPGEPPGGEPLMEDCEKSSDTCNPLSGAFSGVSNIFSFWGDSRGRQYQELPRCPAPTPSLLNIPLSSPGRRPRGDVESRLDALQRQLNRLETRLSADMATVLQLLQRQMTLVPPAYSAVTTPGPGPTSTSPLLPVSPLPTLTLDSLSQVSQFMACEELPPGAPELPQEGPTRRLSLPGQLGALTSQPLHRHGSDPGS

| SMILES | hERG current change (%, negative = inhibition) at 10uM [%] |
| --- | --- |
| COC(=O)c1ccccc1NC=C1C(=O)OC2(CCCCC2)OC1=O | -1.07 |
| CCOC(=O)C1(CCOc2ccccc2)CCN(C(=O)CCSC)CC1 | -42 |
| CCN(CC(=O)NCc1ccc(Cl)cc1)C(=O)CSCC(=O)Nc1ccc(OC)cc1 | -66.7 |
| CNC(=O)CCN(Cc1ccco1)S(=O)(=O)c1ccc(OC)c(OC)c1 | 14.1 |
| O=C(O)c1ccccc1OC(=O)C12CC3CC(CC(C3)C1)C2 | 18.1 |
| CC(C)CCNC(=O)Cn1c(=O)oc2cc(S(=O)(=O)N3CC(C)CC(C)C3)ccc21 (stereo not shown) | 13.3 |
| O=C(CSCc1ccccc1)N1CCN(Cc2ccc3c(c2)OCO3)CC1 | -22 |
| Cc1ccc(CNC(=O)c2ccc(Cl)c(S(=O)(=O)N3CCCCC3)c2)cc1 | -27.3 |
| CCc1cc(=O)oc2c3c(cc(OCC(=O)NC4CC4)c12)OC(C)(C)CC3 | -13.9 |
| CC(C)(C)C(=O)OCc1nc(-c2ccc3c(c2)OCCO3)cs1 | 10.8 |
| CCOc1ccccc1-n1nnnc1SCC(=O)NCC1(N2CCOCC2)CCCCC1 | -67.7 |
| COc1ccc2c(c1)C(c1ccccc1)=NNC(c1ccco1)=N2 | -15.7 |
| CCOc1ccc(C(=O)NCCN2CCCC2)cc1.Cl | -40.6 |
| O=C(CNS(=O)(=O)c1ccccc1)NCC(=O)OCc1ccc(C(=O)c2ccccc2)cc1 | -61.6 |
| Cc1cc(C(=O)OCC(=O)Nc2cc(C(F)(F)F)ccc2N2CCOCC2)c(C)o1 | -0.421 |
| COc1cccc(Nc2nc(-c3cccs3)nc3ccccc23)c1 | 9.19 |
| COc1cc(OC)c(NC2=NCCCCC2)cc1Cl | -0.664 |
| CCOC(=O)C1(C)/C(=N/Nc2ccccc2Cl)C(=O)C(=O)N1c1ccccc1 (stereo not shown) | 6.03 |
| CCN(CC)Cc1c(O)ccc2c([N+](=O)[O-])c(C)n(-c3ccc(OC)cc3)c12 | -24.9 |
| COc1cccc(C(C(=O)NC2CCCC2)N(C(=O)c2ccco2)c2ccc(-n3cnnn3)c(C)c2)c1OC (stereo not shown) | 8.33 |
| CCCCCCCCCCOC(=O)Cn1c(COc2cccc(OC)c2)[n+](C)c2ccccc21.[Cl-] | -76.7 |
| CC(=O)Oc1ccccc1N1C(=O)c2ccc(C(=O)O)cc2C1=O | 11.3 |

| SMILES | hERG current change (%, negative = inhibition) at 10uM [%] |
| --- | --- |
| O=C(c1cc2cc(Br)ccc2[nH]1)N1CCc2ccccc21 | 14 |
| O=C(Nc1ccc(N2CCN(C(=O)C3CC3)CC2)cc1)c1cccs1 | 2.17 |
| CCOc1ccc(-c2nnn(CC(=O)c3ccc4c(c3)OCCO4)n2)cc1OCC | -1.86 |
| COc1cc(NC(=O)COC(=O)/C=C/c2ccc(Cl)cc2Cl)cc(OC)c1 | 5.23 |
| CCOC(=O)C1CCCN(C(=O)COc2ccc(N(C)S(=O)(=O)c3ccc(F)cc3)cc2)C1 (stereo not shown) | -66.5 |
| Cl.O=S(=O)(c1ccc2ccccc2c1)N(CC(O)CN1CCOCC1)c1ccccc1 (stereo not shown) | -47.9 |
| COc1ccc(N2CCN(C(=O)CSc3nnnn3C3CC3)CC2)cc1 | -13.6 |
| Cc1cc(C)cc(COc2ccc3c(C)c(CC(=O)O)c(=O)oc3c2C)c1 | -41.4 |
| O=C(CSc1ccc2nnc(-c3cccnc3)n2n1)Nc1ccc(F)cc1 | -31.5 |
| O=C(Nc1nc(-c2ccc(F)cc2)cs1)C1CCN(C(=O)c2ccc(F)cc2)CC1 | -54.7 |
| O=C(c1ccccc1)c1ccc2c(c1)OCCOCCOCCO2 | -3.96 |
| Cc1ccccc1NS(=O)(=O)c1cc(OCC(N)=O)c(C)cc1Cl | 5.68 |
| N#CCCN(C(=O)COC(=O)c1ccc2c(c1)NC(=O)CS2)c1ccc2c(c1)OCCO2 | -22.8 |
| COc1cccc(CC2(CO)CCCN(C/C=C/c3ccccc3OC)C2)c1 (stereo not shown) | -73.2 |
| Cc1c(N=N/C(C(=O)Nc2ccccc2)=C(/O)c2ccccc2)c(=O)n(-c2ccccc2)n1C | 8.85 |
| CC(C)OC(=O)c1ccc(OC(=O)c2cccnc2)cc1 | 12.5 |
| O=C(NCCc1ccccc1F)C1CCC(=O)N(CCCN2CCCC2=O)C1 (stereo not shown) | -7.84 |
| COc1ccc(CN2CCCCC2c2cccnc2)cc1C (stereo not shown) | 0.438 |
| CC(C)Oc1ccc(CNC(=O)C2CCCN(S(=O)(=O)N3CCOCC3)C2)cc1 (stereo not shown) | -20.8 |
| O=C(C[n+]1ccn(CCCNP2(=O)C=C(c3ccccc3)OC(c3ccccc3)=C2)c1)c1ccccc1.[Br-] | -22.8 |
| CCOc1ccc(OCC(=O)Nc2nccs2)cc1 | 19.8 |
